Compounds without any hit were thinned out: in the full panel of roughly 83,000, 20% have a hit.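 Growth was measured after 48 h exposure to one concentration of compound in 96-well plates. Values under 10 count as active.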 Values without a mark were called inactive. The source made the active and inactive calls.
The compounds below were run on PC-3 prostate (assay: NCI-60 one-dose screen, 48 h (100 = growth as untreated, 0 = no growth, -100 = all killed)). Settings: 10 µM unless noted.
For `CC(CO)(CO)C(=O)O`, the growth was 94.9%.
In the case of `O=C(O)Cc1cccc2ccccc12`, the growth is reported as 106%.
`O=c1[nH]c(=O)c2cc(Cl)cc(Cl)c2[nH]1` gave a growth of 93.7%.
Compound `C=CCC(OC(C)=O)c1ccc(OC)c(OC)c1` (centres undefined) has a growth of 92.5%.
For `C=CCC(OC(C)=O)c1ccc(C(C)C)cc1` (centres undefined), the growth was 99.1%.
For `COC(=O)Cc1cc(COC(C)=O)ccc1C`, the growth was 92.6%.
`CCCCCCCCCCCCCCCCCC(=O)NCCNC(=O)CCCCCCCCCCCCCCCCC` showed a growth of 65%.
`CC(=O)c1cccc(N(C)S(=O)(=O)c2ccc(C)cc2)c1` showed a growth of 85.2%.
Work on `N#CC1(O)CCCCC1` yielded a growth of 95.2%.
`CC(=O)OC(C)c1cccc(C#N)c1` (centres undefined) gave a growth of 96.4%.
Compound `CCN(C(C)=O)c1ccc([N+](=O)[O-])cc1` has a growth of 97.5%.
`CC(C)=CCC[C@@H](C)[C@H]1CC[C@@]2(C)C3=C(CC[C@]12C)[C@@]1(C)CC[C@H](O)C(C)(C)[C@@H]1CC3` showed a growth of 101%.
`CCOc1ccc(C(=O)NCC(C)C)cc1` gave a growth of 98.1%.
Compound `CCOC(=O)C(C#N)=C1CCN(C)CC1` has a growth of 87.7%.
For `CCOC(C=O)OCC`, the growth was 95.1%.
In the case of `Cc1nc(O)cc(=O)[nH]1`, the growth is reported as 97%.
Compound `COC1OC(C(O)C(O)CO)C(O)C(O)C1O` (centres undefined) has a growth of 95.6%.
`O=C(Nc1ccccc1)c1ccco1` showed a growth of 100%.
Compound `NC(=O)OCCO` has a growth of 98.5%.
Compound `CC(=O)c1ccc(C)cc1` has a growth of 106%.
`O=C(CC(CC(=O)c1ccccc1)c1ccccn1)c1ccccc1` gave a growth of 85.1%.
For `ON1CCCC1`, the growth was 101%.
Compound `CC(=O)c1cccc(NS(=O)(=O)c2ccc(C)cc2)c1` has a growth of 78.9%.
Compound `CC(=O)NC(CCc1ccc(Cl)c(Cl)c1)c1cccc(O)c(=O)c1` (centres undefined) has a growth of 38.9%.
Compound `O=S(=O)(OCCOS(=O)(=O)c1ccccc1)c1ccccc1` has a growth of 94.4%.
In the case of `Cc1cccc2ccccc12`, the growth is reported as 95.5%.
`O=C(OC1CCCC1)c1ccccc1Cl` showed a growth of 95.7%.
`N#CCCN1C(=O)CCC1C(=O)O` (centres undefined) was tested, and the growth was 90.9%.
Compound `CCOC(=O)C(CCC#N)(CCC#N)C(=O)OCC` has a growth of 97.6%.
Work on `Cc1ccc(OC(=O)c2ccccc2)cc1` yielded a growth of 105%.
For `O=C1NC(=O)C(c2ccccc2)O1` (centres undefined), the growth was 102%.
In the case of `O=C(CCl)Oc1ccc([N+](=O)[O-])cc1`, the growth is reported as 89.9%.
`CCCCNC(=O)c1ccc(OCC)cc1` showed a growth of 90.9%.
In the case of `CC(CCC#N)(CCC#N)C(=O)c1ccccc1`, the growth is reported as 87.8%.
Compound `O=[N+]([O-])c1c(Cl)ncnc1Cl` has a growth of 90.3%.
Compound `Cc1ccc(S(=O)(=O)CCCl)cc1` has a growth of 90.7%.
`Cc1ccc(NC(=O)c2ccccc2Cl)cc1` was tested, and the growth was 89.6%.

Each compound was assayed on SK-MEL-5 melanoma in the same assay as above. Settings: 10 µM unless noted.
For `CC(CO)(CO)C(=O)O`, the growth was 97.3%.
`O=C(O)Cc1cccc2ccccc12` gave a growth of 118%.
`O=c1[nH]c(=O)c2cc(Cl)cc(Cl)c2[nH]1` was tested, and the growth was 103%.
Compound `C=CCC(OC(C)=O)c1ccc(OC)c(OC)c1` (centres undefined) has a growth of 119%.
Work on `C=CCC(OC(C)=O)c1ccc(C(C)C)cc1` (centres undefined) yielded a growth of 117%.
With `COC(=O)Cc1cc(COC(C)=O)ccc1C` the growth was 110%.
In the case of `CCCCCCCCCCCCCCCCCC(=O)NCCNC(=O)CCCCCCCCCCCCCCCCC`, the growth is reported as 102%.
Compound `CC(=O)c1cccc(N(C)S(=O)(=O)c2ccc(C)cc2)c1` has a growth of 90.1%.
For `N#CC1(O)CCCCC1`, the growth was 106%.
`CC(=O)OC(C)c1cccc(C#N)c1` (centres undefined) gave a growth of 99.1%.
Work on `CCN(C(C)=O)c1ccc([N+](=O)[O-])cc1` yielded a growth of 96.2%.
`CC(C)=CCC[C@@H](C)[C@H]1CC[C@@]2(C)C3=C(CC[C@]12C)[C@@]1(C)CC[C@H](O)C(C)(C)[C@@H]1CC3` showed a growth of 104%.
`CCOc1ccc(C(=O)NCC(C)C)cc1` showed a growth of 101%.
`CCOC(=O)C(C#N)=C1CCN(C)CC1` gave a growth of 111%.
With `CCOC(C=O)OCC` the growth was 106%.
`Cc1nc(O)cc(=O)[nH]1` was tested, and the growth was 109%.
With `COC1OC(C(O)C(O)CO)C(O)C(O)C1O` (centres undefined) the growth was 107%.
`O=C(Nc1ccccc1)c1ccco1` showed a growth of 104%.
`NC(=O)OCCO` gave a growth of 95.4%.
`CC(=O)c1ccc(C)cc1` was tested, and the growth was 105%.
Work on `O=C(CC(CC(=O)c1ccccc1)c1ccccn1)c1ccccc1` yielded a growth of 95.4%.
Work on `ON1CCCC1` yielded a growth of 109%.
With `CC(=O)c1cccc(NS(=O)(=O)c2ccc(C)cc2)c1` the growth was 60.2%.
`CC(=O)NC(CCc1ccc(Cl)c(Cl)c1)c1cccc(O)c(=O)c1` (centres undefined) was tested, and the growth was -31.8% (active).
For `O=S(=O)(OCCOS(=O)(=O)c1ccccc1)c1ccccc1`, the growth was 93.6%.
`Cc1cccc2ccccc12` showed a growth of 100%.
In the case of `O=C(OC1CCCC1)c1ccccc1Cl`, the growth is reported as 108%.
`N#CCCN1C(=O)CCC1C(=O)O` (centres undefined) gave a growth of 110%.
Compound `CCOC(=O)C(CCC#N)(CCC#N)C(=O)OCC` has a growth of 102%.
For `Cc1ccc(OC(=O)c2ccccc2)cc1`, the growth was 101%.
Work on `O=C1NC(=O)C(c2ccccc2)O1` (centres undefined) yielded a growth of 104%.
In the case of `O=C(CCl)Oc1ccc([N+](=O)[O-])cc1`, the growth is reported as 103%.
Compound `CCCCNC(=O)c1ccc(OCC)cc1` has a growth of 103%.
In the case of `CC(CCC#N)(CCC#N)C(=O)c1ccccc1`, the growth is reported as 109%.
For `O=[N+]([O-])c1c(Cl)ncnc1Cl`, the growth was 111%.
Work on `Cc1ccc(S(=O)(=O)CCCl)cc1` yielded a growth of 114%.
Work on `Cc1ccc(NC(=O)c2ccccc2Cl)cc1` yielded a growth of 107%.

— PubChem BioAssay (NCI)
